# In PubChem BioAssay (NCATS):
# The source made the active and inactive calls. The call rests on the fitted dose curve; in most records, active means well fitted curve in the direction sought with a large enough effect; inactive means no such curve, though single readings can be large or run the other way.
# Assay: qHTS for small molecule inhibitors of Yes1 kinase: Counter Assay (AID 686950);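 further: no kinase present so only ADP-Glo detection of a fixed ADP amount is tested; luminescence from ADP-Glo reporting ADP in a fixed ATP and ADP mixture; 0% = DMSO wells with ATP plus ADP and -100% = ATP-only wells without ADP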
# Settings: series mostly up to 76.9 µM; activity change, negative = inhibition: at the top concentration
# In short: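 Enzyme-free ADP-Glo interference check: compounds were preincubated 20 min in buffer, then an ATP/ADP mix (0.08 mM ATP, 0.02 mM ADP final) was added for 60 min at room temperature before two-step ADP-Glo luminescence detection.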
Structure (SMILES),outcome,"activity change, negative = inhibition"
Nc1nccc(-c2c(-c3ccc(F)cc3)ncn2C2CCNCC2)n1,inactive,
NC(=O)c1ccc(Oc2nccc(-c3c(-c4ccc(F)cc4)ncn3C3CCNCC3)n2)cc1,,-1.1% (inactive)
CC(C)(CO)CNC(=O)c1ccc2[nH]c(O)c(N=Nc3ccc(S(N)(=O)=O)cc3)c2c1,,0.7% (inactive)
CCS(=O)(=O)c1ccc(OC)c(Nc2ncc(-c3cccc(OC)c3)o2)c1,,4.9% (inactive)
Nc1ncnc2occ(-c3ccc(NC(=O)Nc4cc(C(F)(F)F)cc(C(F)(F)F)c4)cc3)c12,,9.02% (inactive)
c1ccc(-c2[nH]ncc2-c2ccnc(-c3ccc(OCCN4CCOCC4)cc3)c2)nc1,,12.1% (inactive)
Cc1nnc(-c2ccc(C)c(-c3ccc(C(=O)NCc4ccc(Cl)cc4)cc3)c2)o1,,3.58% (inactive)
ON=C1CCc2cc(-c3nc(C4CCNCC4)[nH]c3-c3ccncc3)ccc21,,129% (inactive)
Cc1ccc2c(-c3ccnc(Nc4ccccc4)n3)c(-c3ccc(F)cc3)nn2n1,,7.88% (inactive)
FC(F)(F)c1cccc(-c2nn3ncccc3c2-c2ccnc(Nc3ccc4c(c3)OCCO4)n2)c1,,-2.39% (inactive)
Cc1nnc(-c2cccc(-c3ccc(C(=O)NCC4CC4)cc3)c2)o1,,-0.614% (inactive)
NS(=O)(=O)c1ccc(N=Nc2c(O)[nH]c3ccc(-c4cnco4)cc23)cc1,,2.56% (inactive)
COc1cc2ncn(-c3cc(OCc4ccccc4C(F)(F)F)c(C(=O)N(C)C)s3)c2cc1OC,,-2.62% (inactive)
CC(C)=Cc1cccc2[nH]c(O)c(N=Nc3ccc(S(N)(=O)=O)cc3)c12,,4.79% (inactive)
COc1cc(Nc2nccc(Nc3ccc4c(C)[nH]nc4c3)n2)cc(OC)c1OC,,2.82% (inactive)
CS(=O)(=O)Nc1ccc(N=Cc2c(O)[nH]c3ccccc23)cc1,,7.81% (inactive)
Cc1ccc(NC(=O)CC2CC2)cc1-c1ccc(C(=O)NCC2CC2)cc1,,1.41% (inactive)
O=C(Nc1ccc(Oc2ccc3nc(NC(=O)c4ccco4)[nH]c3c2)cc1)Nc1cc(C(F)(F)F)ccc1F,,5.02% (inactive)
COC(=O)Nc1nc2ccc(S(=O)(=O)c3ccc(NC(=O)Nc4cc(C(F)(F)F)ccc4F)cc3)cc2[nH]1,,-0.92% (inactive)
COc1ccc(-c2nn3ncccc3c2-c2ccnc(Nc3ccc(F)c(F)c3)n2)cc1,,-2.69% (inactive)

Structure (SMILES),outcome,"activity change, negative = inhibition"
CCS(=O)(=O)c1ccc(OC)c(Nc2ncc(-c3cccc(-c4ccccc4F)c3)o2)c1,,-3.48% (inactive)
CCc1cccc(NC(=O)Nc2ccc(Oc3ccc4nc(NC(=O)OC)[nH]c4c3)cc2)c1,,-2.4% (inactive)
CCc1ccc(Oc2nccc(-c3c(-c4ccc(F)cc4)ncn3C3CCNCC3)n2)cc1,,1.13% (inactive)
COc1ccccc1Nc1ncc(-c2ccccc2)o1,,-0.371% (inactive)
NS(=O)(=O)c1ccc(Nc2cc(-c3cccc(O)c3)[nH]n2)cc1,,4.8% (inactive)
CS(=O)(=O)Nc1ccc(-c2ccc3c(NC(=O)C4CC4)n[nH]c3c2)cc1,,-3.38% (inactive)
O=C1NC(=O)C(c2ccccc2Cl)=C1Nc1cccc(O)c1,,-4.83% (inactive)
Fc1cccc(COc2ccc(Nc3ncnc4sc(-c5ccco5)cc34)cc2Cl)c1,,5.88% (inactive)
CNC(=O)c1sc(-n2cnc3cc(OC)c(OC)cc32)cc1OCc1ccccc1C(F)(F)F,,-2.98% (inactive)
CN(C)CCNC(=O)Nc1ccc(N(C)c2ccnc(Nc3ccc(CS(C)(=O)=O)cc3)n2)cc1,,-2.09% (inactive)
CCc1cccc(CC)c1C=Cc1cncc(C(=O)NC)c1,,0.871% (inactive)
COc1cc(C)c(NC(=O)CN(C)C)cc1Nc1nc(Nc2cccc(F)c2C(N)=O)c2cc[nH]c2n1,,7.37% (inactive)
Cc1cc(Cl)cc2c(N=Nc3ccc(S(N)(=O)=O)cc3)c(O)[nH]c12,,3.54% (inactive)
NC(=O)c1cccc(Nc2nccc(Nc3cccc(F)c3)n2)c1,,1.93% (inactive)
Fc1ccc(Nc2nccc(-c3c(-c4ccc(C(F)(F)F)cc4)nn4ncccc34)n2)cc1F,,4.62% (inactive)
COc1cc(N2CCN(C(C)C)CC2)ccc1Nc1nc(Nc2ccc(F)cc2C(=O)NCC(O)CO)c2cc[nH]c2n1 (stereo not given),,4.59% (inactive)
CS(=O)(=O)CCNCc1ccc(-c2ccc3ncnc(Nc4ccc(OCc5ccccc5)c(Br)c4)c3c2)o1,,6.79% (inactive)
C#Cc1cccc(Nc2ncnc3ccc(OCCCCNCCS(C)(=O)=O)cc23)c1,,5.42% (inactive)
N#Cc1ccc(Oc2nccc(-c3c(-c4ccc(F)cc4)ncn3C3CCNCC3)n2)cc1,,3.02% (inactive)
NS(=O)(=O)c1ccc(N=Cc2c(O)[nH]c3ccc4ncsc4c23)cc1,inactive,
